Data: PubChem BioAssay AID1961 (Sanford-Burnham Center for Chemical Genomics, 2009)
The whole screen tested about 290,000 compounds, of which about 140 (0.048%) were called active.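 Rule for the calls: active = activation above 40% with more than 50 cells counted in the well; inconclusive = wells holding fewer than 50 cells, flagged as toxic or sparse; inactive = the rest.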 The full list was thinned out, with actives kept by preference.

Columns and labels:
[1] = selective activators of receptor GPR55 – imaging, U2OS cells, beta-arrestin-GFP redistribution, primary screen (AID 1961); details: measured here: cytotoxicity, cells analyzed, at 10 µM;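 note: U2OS osteosarcoma cells stably expressing GPR55 and beta-arrestin-GFP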;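 for activation: plate controls were DMSO negative control for no effect and LPI positive control for full effect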
[2] = molecular target: G-protein coupled receptor 55 (Homo sapiens) (UniProt Q9Y2T6); assay: as above; details: at 10 µM, stronger effect = higher value
Chain of G-protein coupled receptor 55 (Homo sapiens) (Q9Y2T6 whole entry, looked up): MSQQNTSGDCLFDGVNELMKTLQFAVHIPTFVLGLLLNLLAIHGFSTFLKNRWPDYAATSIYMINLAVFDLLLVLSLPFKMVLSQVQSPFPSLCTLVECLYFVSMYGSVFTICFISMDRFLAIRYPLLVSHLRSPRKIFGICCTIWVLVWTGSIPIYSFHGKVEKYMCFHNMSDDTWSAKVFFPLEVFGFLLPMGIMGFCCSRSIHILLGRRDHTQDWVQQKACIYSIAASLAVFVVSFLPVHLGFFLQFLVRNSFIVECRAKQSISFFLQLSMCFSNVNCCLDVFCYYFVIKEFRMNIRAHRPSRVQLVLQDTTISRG

Row | Compound | cell count [1] [cells] | activation [2]
1 | CN1/C(=C\C=C2C(=O)NC(=O)NC2=O)C(C)(C)c2ccccc21 | 294 | 0.4% (inactive)
2 | N[C@@H](Cc1c[nH]c2ccccc12)c1nnc(SCc2ccc(Cl)cc2)o1 | 304 | 0.1% (inactive)
3 | CN1/C(=C\C=C2C(=O)NC(=S)NC2=O)C(C)(C)c2ccccc21 | 268 | 57.7% (active)
4 | CN1/C(=C\C=Nc2ccccc2)C(C)(C)c2ccccc21 | 360 | -0.1% (inactive)
5 | CC(=Nc1ccccc1N)c1c(O)n(C)c(=O)[nH]c1=O | 323 | 0.7% (inactive)
